Results reported in the supplement of paper PMC11732987, “Enantioselective OTUD7B fragment discovery through chemoproteomics screening and high-throughput optimisation” (Communications Chemistry, 2025).

compound: ClCC(=O)NC(C1CC1)C1CC1; assay: log2 ratio of Biotin-Ahx-Ub-VS probe labelling (fragment/DMSO); higher = less target engagement (more negative = stronger competition), active = hit call of the paper (q ≤ 0.05, log2 ratio ≤ -1); details: compound concentration: 200 uM; treatment time: 3 h
Description: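 Competitive ABPP in HEK293T cell lysate. Lysates were treated with each chloroacetamide fragment at 200 µM for 3 h, then with Biotin-Ahx-Ub-VS (0.5 µM, 1 h), NeutrAvidin-enriched and analysed by diaPASEF LC-MS/MS. Protein LFQ was median-normalised; average log2 ratio is fragment/DMSO from an unpaired t-test (n=3 treated, n=44 DMSO). Hits: q ≤ 0.05, log2 ratio ≤ -1, unique peptides ≥ 2.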

Sequence of UniProt Q9UGI0 (Q9UGI0 whole entry): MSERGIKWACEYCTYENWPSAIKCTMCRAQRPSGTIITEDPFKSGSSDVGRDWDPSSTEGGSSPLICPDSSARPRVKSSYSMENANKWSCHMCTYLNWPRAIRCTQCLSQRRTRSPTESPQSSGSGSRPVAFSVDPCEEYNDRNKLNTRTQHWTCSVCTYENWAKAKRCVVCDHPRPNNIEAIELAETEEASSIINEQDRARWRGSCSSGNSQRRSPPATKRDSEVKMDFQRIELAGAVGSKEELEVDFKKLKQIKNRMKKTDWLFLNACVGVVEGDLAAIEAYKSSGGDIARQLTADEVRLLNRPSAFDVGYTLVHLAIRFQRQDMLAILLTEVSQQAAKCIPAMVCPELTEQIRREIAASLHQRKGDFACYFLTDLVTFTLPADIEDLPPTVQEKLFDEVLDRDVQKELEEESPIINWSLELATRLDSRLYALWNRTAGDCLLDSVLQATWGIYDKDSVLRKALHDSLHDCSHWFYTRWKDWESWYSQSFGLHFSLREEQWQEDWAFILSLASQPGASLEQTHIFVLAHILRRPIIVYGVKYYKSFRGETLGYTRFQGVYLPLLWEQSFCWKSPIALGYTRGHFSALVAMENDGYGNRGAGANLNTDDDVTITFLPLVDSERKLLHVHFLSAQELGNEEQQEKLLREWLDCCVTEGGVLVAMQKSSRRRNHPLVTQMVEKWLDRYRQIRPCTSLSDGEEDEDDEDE
Sequence of UniProt O94966 (O94966 whole entry): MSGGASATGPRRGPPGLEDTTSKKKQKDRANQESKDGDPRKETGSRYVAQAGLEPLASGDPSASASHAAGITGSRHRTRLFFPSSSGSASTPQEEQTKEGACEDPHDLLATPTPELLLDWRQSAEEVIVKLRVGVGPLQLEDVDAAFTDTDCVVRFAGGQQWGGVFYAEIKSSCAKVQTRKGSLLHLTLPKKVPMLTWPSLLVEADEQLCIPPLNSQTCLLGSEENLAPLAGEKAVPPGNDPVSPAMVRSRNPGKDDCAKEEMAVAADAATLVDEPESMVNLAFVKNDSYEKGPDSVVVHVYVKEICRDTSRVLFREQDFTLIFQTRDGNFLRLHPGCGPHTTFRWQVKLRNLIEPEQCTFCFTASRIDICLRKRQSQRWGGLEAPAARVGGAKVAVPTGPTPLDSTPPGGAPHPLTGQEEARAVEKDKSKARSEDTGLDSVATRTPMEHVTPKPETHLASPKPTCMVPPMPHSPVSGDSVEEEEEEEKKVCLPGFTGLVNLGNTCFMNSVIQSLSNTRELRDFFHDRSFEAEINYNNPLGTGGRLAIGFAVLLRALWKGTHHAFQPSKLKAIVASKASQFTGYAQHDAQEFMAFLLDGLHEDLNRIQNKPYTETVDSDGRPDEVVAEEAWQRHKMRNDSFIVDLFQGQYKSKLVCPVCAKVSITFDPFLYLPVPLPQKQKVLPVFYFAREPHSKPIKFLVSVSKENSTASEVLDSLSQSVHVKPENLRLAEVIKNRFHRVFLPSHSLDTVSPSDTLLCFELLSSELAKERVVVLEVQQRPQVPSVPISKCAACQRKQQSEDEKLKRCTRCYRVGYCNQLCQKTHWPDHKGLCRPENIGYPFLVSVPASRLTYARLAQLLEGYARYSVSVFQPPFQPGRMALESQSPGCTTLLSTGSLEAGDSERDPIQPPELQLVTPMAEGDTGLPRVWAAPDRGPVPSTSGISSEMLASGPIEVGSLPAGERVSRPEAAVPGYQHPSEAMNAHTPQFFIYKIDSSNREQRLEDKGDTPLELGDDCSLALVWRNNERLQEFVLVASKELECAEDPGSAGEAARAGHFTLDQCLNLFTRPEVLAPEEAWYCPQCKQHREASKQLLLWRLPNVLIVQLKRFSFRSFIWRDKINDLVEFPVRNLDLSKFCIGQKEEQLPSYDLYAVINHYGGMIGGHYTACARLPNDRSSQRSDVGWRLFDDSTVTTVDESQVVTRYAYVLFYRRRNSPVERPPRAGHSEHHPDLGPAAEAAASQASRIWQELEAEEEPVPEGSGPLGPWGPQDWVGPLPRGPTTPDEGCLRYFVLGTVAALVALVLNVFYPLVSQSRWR
Sequence of UniProt Q9P2H5 (Q9P2H5 whole entry): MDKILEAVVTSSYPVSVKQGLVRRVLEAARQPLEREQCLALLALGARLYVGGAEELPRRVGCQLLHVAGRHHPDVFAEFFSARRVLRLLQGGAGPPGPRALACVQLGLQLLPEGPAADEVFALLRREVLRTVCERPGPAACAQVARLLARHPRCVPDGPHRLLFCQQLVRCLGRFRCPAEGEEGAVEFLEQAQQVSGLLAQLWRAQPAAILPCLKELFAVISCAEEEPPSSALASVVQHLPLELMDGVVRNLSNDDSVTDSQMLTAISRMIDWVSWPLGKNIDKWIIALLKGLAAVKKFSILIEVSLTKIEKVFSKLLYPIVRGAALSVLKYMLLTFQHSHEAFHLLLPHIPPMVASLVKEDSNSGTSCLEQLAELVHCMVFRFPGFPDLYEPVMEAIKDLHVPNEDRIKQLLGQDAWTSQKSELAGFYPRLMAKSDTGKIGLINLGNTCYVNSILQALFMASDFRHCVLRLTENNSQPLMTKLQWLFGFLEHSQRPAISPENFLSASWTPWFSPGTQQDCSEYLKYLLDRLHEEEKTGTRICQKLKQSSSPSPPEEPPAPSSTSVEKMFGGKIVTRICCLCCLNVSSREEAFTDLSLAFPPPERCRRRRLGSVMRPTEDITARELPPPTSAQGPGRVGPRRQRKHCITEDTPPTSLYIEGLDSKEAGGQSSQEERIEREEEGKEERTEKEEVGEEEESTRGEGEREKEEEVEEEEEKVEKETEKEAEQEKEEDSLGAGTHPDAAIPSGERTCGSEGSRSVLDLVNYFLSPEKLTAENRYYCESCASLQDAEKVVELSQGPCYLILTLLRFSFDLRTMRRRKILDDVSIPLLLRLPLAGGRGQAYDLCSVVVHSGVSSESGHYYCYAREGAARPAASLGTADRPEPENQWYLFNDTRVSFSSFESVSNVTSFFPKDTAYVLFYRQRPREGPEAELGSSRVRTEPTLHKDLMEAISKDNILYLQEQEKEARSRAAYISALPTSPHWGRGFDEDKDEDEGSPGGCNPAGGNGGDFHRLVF
Sequence of UniProt P51784 (P51784 whole entry): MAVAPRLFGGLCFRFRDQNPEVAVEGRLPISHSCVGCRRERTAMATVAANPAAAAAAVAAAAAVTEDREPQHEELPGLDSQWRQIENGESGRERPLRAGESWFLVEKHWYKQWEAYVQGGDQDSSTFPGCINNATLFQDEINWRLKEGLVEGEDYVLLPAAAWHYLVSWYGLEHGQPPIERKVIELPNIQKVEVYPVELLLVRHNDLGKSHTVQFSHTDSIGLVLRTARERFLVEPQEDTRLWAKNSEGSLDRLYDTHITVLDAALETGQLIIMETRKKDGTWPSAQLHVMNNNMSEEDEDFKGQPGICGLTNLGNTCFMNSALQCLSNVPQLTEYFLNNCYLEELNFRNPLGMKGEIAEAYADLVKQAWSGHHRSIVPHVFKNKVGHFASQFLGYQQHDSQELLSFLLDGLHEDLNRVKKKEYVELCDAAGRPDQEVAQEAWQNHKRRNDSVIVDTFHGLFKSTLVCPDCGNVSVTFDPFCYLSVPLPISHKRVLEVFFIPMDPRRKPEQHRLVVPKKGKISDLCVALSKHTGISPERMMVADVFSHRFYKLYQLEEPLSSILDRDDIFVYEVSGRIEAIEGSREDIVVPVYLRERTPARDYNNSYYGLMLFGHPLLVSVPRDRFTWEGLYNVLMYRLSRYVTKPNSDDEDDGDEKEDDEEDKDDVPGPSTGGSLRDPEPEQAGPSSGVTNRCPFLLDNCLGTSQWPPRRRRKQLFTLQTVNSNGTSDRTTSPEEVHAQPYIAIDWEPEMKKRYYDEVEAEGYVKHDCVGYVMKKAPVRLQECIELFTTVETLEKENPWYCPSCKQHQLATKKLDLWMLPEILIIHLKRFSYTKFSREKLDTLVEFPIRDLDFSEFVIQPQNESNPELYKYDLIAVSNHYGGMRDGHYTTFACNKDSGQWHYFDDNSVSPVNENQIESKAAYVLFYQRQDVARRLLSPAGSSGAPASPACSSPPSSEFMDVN
Sequence of UniProt Q9Y5T5 (Q9Y5T5 whole entry, looked up): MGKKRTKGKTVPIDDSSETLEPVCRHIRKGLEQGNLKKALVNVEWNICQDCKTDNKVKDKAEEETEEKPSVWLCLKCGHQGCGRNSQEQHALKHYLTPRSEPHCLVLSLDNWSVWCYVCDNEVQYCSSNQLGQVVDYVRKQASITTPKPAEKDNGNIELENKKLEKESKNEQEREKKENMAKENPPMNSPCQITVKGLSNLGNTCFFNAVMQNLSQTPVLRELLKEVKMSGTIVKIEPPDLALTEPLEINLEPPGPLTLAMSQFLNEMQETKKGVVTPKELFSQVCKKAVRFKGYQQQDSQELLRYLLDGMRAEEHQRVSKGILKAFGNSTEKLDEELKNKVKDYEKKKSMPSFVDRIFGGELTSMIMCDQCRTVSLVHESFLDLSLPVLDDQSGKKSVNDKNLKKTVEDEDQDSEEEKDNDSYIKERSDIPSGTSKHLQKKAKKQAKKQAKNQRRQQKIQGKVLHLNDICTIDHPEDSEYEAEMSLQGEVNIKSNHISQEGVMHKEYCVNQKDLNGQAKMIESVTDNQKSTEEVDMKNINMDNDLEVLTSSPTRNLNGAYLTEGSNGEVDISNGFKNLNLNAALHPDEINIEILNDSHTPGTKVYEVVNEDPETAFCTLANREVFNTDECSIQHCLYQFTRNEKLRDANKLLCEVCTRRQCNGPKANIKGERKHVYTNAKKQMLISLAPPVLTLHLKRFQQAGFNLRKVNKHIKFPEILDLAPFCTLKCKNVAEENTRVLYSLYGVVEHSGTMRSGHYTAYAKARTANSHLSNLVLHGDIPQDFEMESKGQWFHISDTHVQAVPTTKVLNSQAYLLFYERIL
Sequence of UniProt P09936 (P09936 whole entry, looked up): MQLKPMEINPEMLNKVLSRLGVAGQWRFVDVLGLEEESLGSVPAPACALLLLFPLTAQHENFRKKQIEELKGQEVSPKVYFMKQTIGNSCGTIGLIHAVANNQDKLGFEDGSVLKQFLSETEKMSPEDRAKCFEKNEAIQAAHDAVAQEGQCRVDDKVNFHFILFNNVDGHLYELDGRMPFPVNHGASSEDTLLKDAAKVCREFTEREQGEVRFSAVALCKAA

| Target | log2 ratio of Biotin-Ahx-Ub-VS probe labelling |
| --- | --- |
| USP4 (UniProt Q13107) | -0.162 (inactive) |
| UniProt Q8TE49 | -0.531 (inactive) |
| OTUB1 (UniProt Q96FW1) | 0.0718 (inactive) |
| USP28 (UniProt Q96RU2) | -0.446 (inactive) |
| OTUD6B (UniProt Q8N6M0) | -0.29 (inactive) |
| UniProt Q5T2D3 | -0.0205 (inactive) |
| USP47 (UniProt Q96K76) | -0.205 (inactive) |
| USP7 (UniProt Q93009) | -0.307 (inactive) |
| UniProt P51784 | -0.304 (inactive) |
| PSMD7 (UniProt P51665) | -0.0309 (inactive) |
| BAP1 (UniProt Q92560) | -0.654 (inactive) |
| ALG13 (UniProt Q9NP73) | 0.189 (inactive) |
| UniProt Q9UGI0 | -0.0131 (inactive) |
| USP54 (UniProt Q70EL1) | -0.749 (inactive) |
| PRPF8 (UniProt Q6P2Q9) | 0.0738 (inactive) |
| USP14 (UniProt P54578) | -0.411 (inactive) |
| UniProt Q9P2H5 | -0.0753 (inactive) |
| UCHL1 (UniProt P09936) | -1.28 (active) |
| USP10 (UniProt Q14694) | -0.045 (inactive) |
| USP22 (UniProt Q9UPT9) | -0.16 (inactive) |

| Target | log2 ratio of Biotin-Ahx-Ub-VS probe labelling |
| --- | --- |
| ATXN3 (UniProt P54252) | 0.0786 (inactive) |
| OTUD7B (UniProt Q6GQQ9) | -1.44 (active) |
| OTUD4 (UniProt Q01804) | -0.457 (inactive) |
| USP36 (UniProt Q9P275) | -0.148 (inactive) |
| USP25 (UniProt Q9UHP3) | -0.502 (inactive) |
| USP34 (UniProt Q70CQ2) | -0.194 (inactive) |
| USP24 (UniProt Q9UPU5) | -0.346 (inactive) |
| YOD1 (UniProt Q5VVQ6) | -0.0299 (inactive) |
| UCHL3 (UniProt P15374) | 0.117 (inactive) |
| USP46 (UniProt P62068) | 0.045 (inactive) |
| USP16 (UniProt Q9Y5T5) | -0.253 (inactive) |
| EIF3H (UniProt O15372) | -0.0951 (inactive) |
| UCHL5 (UniProt Q9Y5K5) | -0.00772 (inactive) |
| USP48 (UniProt Q86UV5) | 0.01 (inactive) |
| COPS5 (UniProt Q92905) | -0.232 (inactive) |
| USP8 (UniProt P40818) | -0.0528 (inactive) |
| USP19 (UniProt O94966) | -0.198 (inactive) |
| FAM105A (UniProt Q9NUU6) | -0.0106 (inactive) |
| USP5 (UniProt P45974) | -0.319 (inactive) |
| OTUD5 (UniProt Q96G74) | -0.0756 (inactive) |
